In all, about 410,000 compounds went through this assay and about 2,000 (0.49%) were called active. Roughly 8% stayed inconclusive and do not appear here. This is one part of a sample in which actives are shown more often than they occur. The call rests on the fitted dose curve; tested in HEK293 reporter line.
test: qHTS Assay for Foot and Mouth Disease Virus Antivirals: Primary Screen against the MLPCN compound library; conditions: FMDV antiviral cell-based qHTS; series mostly up to 57.9 µM; activity, negative = inhibition: at the top concentration; further: nearly all actives have a fitted effect of over 55% in size
Potency means the concentration at half of the fitted maximal effect.

Row | Structure (SMILES) | activity, negative = inhibition | Potency
1 | COc1ccc(C)cc1NC(=O)C1CCN(S(=O)(=O)c2ccccc2)CC1 | -30.9% (inactive) | 
2 | CC(=O)Nc1ccc(S(=O)(=O)Nc2nc3ccc(C)cc3s2)cc1 | 108% (inactive) | 
3 | CCOC(=O)c1cc(-c2ccccc2)sc1NC(=O)CCN1C(=O)c2ccccc2C1=O | -32.5% (inactive) | 
4 | CCn1c(SCCOc2ccc(Cl)cc2)nnc1-c1cccs1 | -32.5% (inactive) | 
5 | COc1cc(/C=C2\SC(=S)N(CC(=O)NC(C)(C)C)C2=O)cc(OC)c1OC | -30.8% (inactive) | 
6 | COc1ccc(-c2nsc3c(N4CCCCC4C)ncnc23)cc1 (stereo unspecified) | -96.6% (inactive) | 
7 | C=CC[C@@H](CC(=O)OC(C)(C)C)C(=O)OC[C@@H]1CCCN1C(=O)[C@@H](CC=C)CC(=O)N[C@H](CO)Cc1ccccc1 |  | 14.1 µM (active)
8 | CCn1cc(C(=O)OCC(=O)OC2CC(C)CCC2C(C)C)c(=O)c2ccc(C)nc21 (stereo unspecified) |  | 22.4 µM (active)
9 | OC[C@@H]1CN(Cc2ccc(Cl)cc2)C[C@H](n2cnc3c(NC4CCCC4)ncnc32)O1 | -33.7% (inactive) | 
10 | COc1ccc(C(=O)Nc2ccc(C)c(S(=O)(=O)N3CCOCC3)c2)cc1S(=O)(=O)N1CCCC1 | -31.5% (inactive) | 
11 | C=CCOc1ccc(/C=C2/C(=O)ON=C2C)cc1OCC |  | 31.6 µM (active)
12 | Cc1cc(C)cc(NC(=S)N2CCN(C(=O)c3ccco3)CC2)c1 | -42.2% (inactive) | 
13 | Cc1ccc(C2=Nc3ccccc3NC(c3ccncc3)=N2)cc1 | -31% (inactive) | 
14 | CCn1c2ccccc2c2cc(NC(=O)COc3ccc(C)c(C)c3)ccc21 | -31.2% (inactive) | 
15 | Cc1cc(OCc2nc(-c3ccncc3)no2)cc(C)c1Cl | -36.6% (inactive) | 
16 | O=C(NNC(=O)c1ccc2c(=O)n3c(nc2c1)CCC3)c1cccc(Cl)c1 | -31.4% (inactive) | 
17 | Cc1cc(N2CCN(C(=O)c3ccco3)CC2)n2nc(-c3cccc(Cl)c3)cc2n1 |  | 22.4 µM (active)
18 | O=C(Nc1nc(-c2ccc(S(=O)(=O)N3CCCC3)cc2)cs1)C1COc2ccccc2O1 (stereo unspecified) | -34.4% (inactive) | 
19 | Cc1ccc(S(=O)(=O)N(C)C)cc1NC(=O)COc1cccc(-n2cnnn2)c1 | -30.7% (inactive) | 
20 | Cc1ccc(C(=O)Cn2c3c(sc2=N)CCCC3)cc1 |  | 7.94 µM (active)
21 | C=C1C(C)C2C(Cc3ccccc3)NC(=O)C23OC(=O)/C=C/C(O)CCCC(C)C/C=C/C3C1O (stereo unspecified) | -34.8% (inactive) | 
22 | COc1cc(OC)c(OC)cc1CN1CCc2nc(N3CCN(c4ncccn4)CC3)ncc2C1 | -25.8% (inactive) | 
23 | Cc1ccccc1C(=O)N1CCC(C(=O)Nc2cc(C(F)(F)F)ccc2N2CCCC2)CC1 | -33.6% (inactive) | 
24 | COc1ccc(-c2nsc3c(N4CCCC4)ncnc23)cc1 |  | 22.4 µM (active)
25 | Cc1ccc(S(=O)(=O)N(C)CCCC(=O)Nc2cc(C)ccc2C)cc1 | -34.2% (inactive) | 
26 | COc1ccccc1NC(=O)c1c(N=Cc2cccc([N+](=O)[O-])c2)cnn1C | -31.2% (inactive) | 

Row | Structure (SMILES) | activity, negative = inhibition | Potency
27 | O=C(Nc1ccc(N2CCOCC2)cc1)c1cnccn1 |  | 12.6 µM (active)
28 | O=C(c1ccco1)N1CCN(c2c([N+](=O)[O-])nn(-c3cccc(Cl)c3)[n+]2[O-])CC1 | -33.5% (inactive) | 
29 | COC(OC)C12c3ccccc3C(c3ccccc31)C1C(=O)N(c3cccnc3)C(=O)C12 (stereo unspecified) | -32.8% (inactive) | 
30 | Cc1cc(NC(=O)c2ccc3c(c2)OCO3)ccc1NC(=O)c1ccccc1 | -94.1% (inactive) | 
31 | CCn1c(SCC(=O)N/N=C/c2c[nH]c3ccccc23)nnc1-c1ccc(Cl)cc1 | -32.6% (inactive) | 
32 | Cc1ccc(S(=O)(=O)C2(S(=O)(=O)c3ccc(C)cc3)CC2)cc1 | -43.8% (inactive) | 
33 | COc1ccc(S(=O)(=O)Nc2nc3ccccc3s2)cc1 | 118% (inactive) | 
34 | Cc1oc(-c2ccc(Cl)cc2)nc1CN1CCCC(C(=O)NCCCN2CCCC2=O)C1 (stereo unspecified) |  | 7.94 µM (active)
35 | COCc1ccc(C(=O)Nc2cccc(S(=O)(=O)N(C)c3ccccc3)c2)cc1 |  | 15.8 µM (active)
36 | Cc1nnsc1C(=O)N/N=C/c1ccc2ccccc2c1O | -41.2% (inactive) | 
37 | COC(=O)c1nnn(-c2nonc2N)c1CSc1nc2ccccc2s1 | -35.5% (inactive) | 
38 | COc1ccc(C(=O)NCc2cc(C)nc3ccccc23)cc1 | -41.5% (inactive) | 
39 | CCCCn1nc2cc(C(=O)NCC34CC5CC(CC(C5)C3)C4)ccc2c1OC | -35.6% (inactive) | 
40 | CCOC(=O)c1ccc(N2C=C(C(=O)OC)C(c3ccc(OC)c(O)c3)C(C(=O)OC)=C2)cc1 | -35% (inactive) | 
41 | CC(C)CC(=O)Nc1ccccc1N1CCN(c2ccccc2)CC1 | -32% (inactive) | 
42 | COC1=CC(=O)c2ccccc2C1=O | -46.7% (inactive) | 
43 | Cc1ccc(C)c(Nc2cc(C)nc3ccccc23)c1 | -30.6% (inactive) | 
44 | Cc1ccc(NC(=S)Nc2ccc3[nH]c(=O)[nH]c3c2)cc1 | -37.6% (inactive) | 
45 | CC(C)c1ccc(/C=N/Nc2ccc(C(=O)O)cc2)cc1 | -98.8% (inactive) | 
46 | O=C1CC(c2ccco2)CC(O)=C1C=NCCN1CCN(C(=O)Nc2ccc(Cl)cc2)CC1 (stereo unspecified) | -33.6% (inactive) | 
47 | Cn1c(=O)[nH]c(=O)c2c1nc(NCc1ccccc1)n2CCCc1ccccc1 | -45.3% (inactive) | 
48 | O=C(Nc1ccc(N2CCN(c3ccc(C(F)(F)F)cn3)CC2)nc1)c1cccs1 | -22% (inactive) | 
49 | CC1=C/C(=C(/c2cc(C)c(O)c(Br)c2)c2ccccc2S(=O)(=O)O)C=C(Br)C1=O |  | 17.8 µM (active)
50 | O=C(CCCCCN1C(=O)c2ccccc2C1=O)Nc1cccc(O)c1 | -35.8% (inactive) | 
51 | Cc1ccc(C)c(N2CCN(S(=O)(=O)c3cc4c(cc3Cl)NC(=O)CO4)CC2)c1 | -31.6% (inactive) | 
